High-throughput results as filed in PubChem.
BoNT F protease – BoNT F light chain protease inhibition; Multiplex microsphere protease cleavage assay, flow cytometry; inhibition, % at 10 µM; actives 0.22% (n = 360,000); in the data active = inhibition above about 35%, passing the limit was not always enough; inconclusive = no clear call, values can overlap the other calls; note: plate controls were buffer without enzyme for full effect and enzyme alone for no effect
BoNT-A LC inh2 – inhibitors of Botulinum neurotoxin A light chain protease; multiplex microsphere protease substrate cleavage, flow cytometry; inhibition, % at 10 µM; actives 0.17% (n = 360,000); AID 588499; note: plate controls were buffer without enzyme for full effect and enzyme alone for no effect
Anthrax LF prot – inhibitors of Bacillus anthracis lethal factor protease; P15917; multiplex microsphere protease cleavage assay, LF; inhibition, % at 10 µM; actives 0.12% (n = 360,000); note: plate controls were buffer without enzyme for full effect and enzyme alone for no effect
MazF activator – MazEF (E. coli) toxin RNase activation | P0AE70 | FAM/BHQ RNA-DNA oligo cleavage fluorescence, 5 h | activation, % at 20 µM | actives 0.32% (n = 350,000) | AID 504720; in the data active = activation above about 50%
Target sequence (P0AE70 whole entry, looked up): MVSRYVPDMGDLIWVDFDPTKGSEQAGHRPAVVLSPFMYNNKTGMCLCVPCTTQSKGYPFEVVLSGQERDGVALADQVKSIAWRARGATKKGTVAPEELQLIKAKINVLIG
DUSP3 inh – blocks human VHR1 dual specificity phosphatase | actives 0.52% (n = 290,000) | recombinant VHR phosphatase, pNPP absorbance | AID 1654 | P51452 | inhibition, % at 13.3 µM; in the data active = inhibition above about 50%
Target sequence (P51452 whole entry, looked up): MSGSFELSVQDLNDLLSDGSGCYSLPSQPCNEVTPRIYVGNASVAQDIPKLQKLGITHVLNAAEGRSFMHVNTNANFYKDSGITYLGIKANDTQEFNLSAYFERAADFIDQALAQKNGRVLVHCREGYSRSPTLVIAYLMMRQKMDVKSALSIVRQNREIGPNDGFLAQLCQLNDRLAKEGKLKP
Autofluor counter – counter-screen for toxin protease inhibitors: compound fluorescence; AID 624483; compound autofluorescence counterscreen, microsphere flow cytometry; active compounds read high; fluorescence intensity (test concentration not listed); actives 3.1% (n = 360,000); in the data active = fluorescence intensity above about 16000; inconclusive = no clear call, values can overlap the other calls
* hit, by the source's call; ? = inconclusive; nt = no result shown. The list is not random: actives were taken first. Their share in the collection is about 4%. Cut-off read from the data, not from the text of the source, unless noted: active = inhibition above about 30%; inconclusive = no clear call, values can overlap the other calls; inactive = below that.

SMILES | BoNT F protease | BoNT-A LC inh2 | Anthrax LF prot | MazF activator | DUSP3 inh | Autofluor counter
COc1ccccc1CC(=O)Nc1ccc(S(=O)(=O)N2CCCCC2)cc1 | 6 | 0 | -11 | 9 | 17 | 4278
COC(=O)C1=C(C(=O)OC)C(c2cc(Br)ccc2O)c2sc(=O)[nH]c2S1 (centres undefined) | -3 | 0 | 0 | 3 | 2 | 2349
FC(F)(F)c1cccc(Cn2nnnc2-c2cc(Cl)cc(Cl)c2)c1 | -3 | ? | -2 | -3 | 15 | 16997*
CCCn1nc(NC(=O)c2ccncc2)c2cc3ccccc3nc21 | -6 | 0 | -6 | 9 | 24 | 5760
COc1ccc(CCn2c(C)cc3c(c2=O)C(c2ccncc2)C(C#N)=C(N)O3)cc1OC (centres undefined) | 1 | 0 | -3 | 2 | 10 | 3342
CC1CC(C)CN(c2ccc(-n3cnnn3)cc2[N+](=O)[O-])C1 (centres undefined) | -5 | 0 | -2 | -5 | 19 | 2661
Cc1cc2c(cc1C)N(C(=O)CSC1=NCCS1)C(C)(C)c1ssc(=S)c1-2 | -6 | -2 | -5 | 0 | -8 | 21080*
C=C1CC(C)OC(c2ccccc2OCC(O)CN2CCCCC2)C1 (centres undefined) | -4 | ? | 1 | 6 | 31 | 21660*
CCOC(=O)CSC1=C(C#N)C(c2ccc(Cl)cc2)CC(=O)N1 (centres undefined) | -9 | 0 | -4 | 0 | 8 | 5098
COC(=O)C1=C(C)N(CC(C)C)C(=O)/C1=C\c1cccs1 | 2 | 0 | -4 | -5 | 12 | 3301
ON=C1CCN(c2ncc(C(F)(F)F)cc2Cl)CC1 | -4 | 0 | -1 | 4 | -10 | 4464
O=C(Nc1ccc(-c2nc3ccccc3o2)cc1)c1cc(-n2cnnc2)ccc1Cl | -2 | 0 | -1 | -26 | 4 | 23846*
CC(=O)c1cccc(NC(=O)CN(c2ccccc2)S(C)(=O)=O)c1 | -3 | 1 | 1 | 4 | 36 | 4559
Cc1ccc(S(=O)(=O)N2C(=O)CCC2C(=O)N2CCN(C)CC2)cc1 (centres undefined) | 3 | 1 | 0 | 1 | 0 | 22032*
COCc1cc(C)nc(N2CCN(c3ccccc3)CC2)c1C#N | -1 | -1 | -1 | 3 | -1 | 23159*
CCOC(=O)c1c(NC(=O)c2ccccc2Br)sc2c1CCc1ccccc1-2 | 4 | ? | -2 | 11 | 24 | 22027*
COc1ncnc2c1oc1nc(CC(C)C)c3c(c12)CC(C)(C)OC3 | -2 | 0 | -5 | -14 | 13 | 23399*
O=C(c1ccc(F)cc1)N1CCN(C2CCC(c3ccccc3)CC2)CC1 (centres undefined) | 2 | 0 | 2 | -1 | 23 | 2604
O=[N+]([O-])c1ccc(/C=N/Nc2nc(N3CCCCC3)nc(N3CCCCC3)n2)o1 | 2 | 4 | 11 | 7 | 6 | 21202*
Cc1ccc(-c2nnn(CC(=O)N(CC(=O)NCC3CCCO3)c3ccc(F)c(Cl)c3)n2)o1 (centres undefined) | -11 | -7 | -5 | 5 | 12 | 25388*
Cc1ccc(C)c(OCC(=O)Nc2cc(C(=O)O)cc(C(=O)O)c2)c1 | -7 | -2 | -7 | 0 | 53* | 4428
CC1(C)CC(=O)c2cn3nc(C(F)(F)F)nc3nc2C1 | 17 | 1 | 2 | 1 | -10 | 8301
O=C(CN1C(=O)C2CC=CCC2C1=O)OCC(=O)c1ccc(Cl)c([N+](=O)[O-])c1 (centres undefined) | -7 | -2 | -4 | 10 | 2 | 6121
COc1ccc(CN2CCN(c3ncccn3)CC2)c(C)c1C | 3 | -3 | -3 | -12 | -6 | 3192
COc1cc(/C=C2/C(=O)N(C)C(=S)N2C)ccc1OCc1cccc(F)c1 | 16 | 2 | -1 | 66* | -4 | 4116
SMILES | BoNT F protease | BoNT-A LC inh2 | Anthrax LF prot | MazF activator | DUSP3 inh | Autofluor counter
CCn1cc(CNC(=O)CSc2nc(-c3ccc(OC)c(OC)c3)cc(C(F)(F)F)n2)c(C)n1 | 10 | 0 | 0 | -1 | 51* | 1949
CCCCNCCCOc1ccc(C)cc1Br | -9 | -1 | 0 | 2 | 16 | 2206
O=C(NCCc1ccncc1)C(F)(F)F | 0 | -1 | 0 | -2 | 18 | 24347*
O=C(NCCCCCCNC(=O)OCCO)OCCO | -6 | 0 | -2 | 3 | -5 | 4578
CCOC(=O)c1cc(=O)n(Cc2ccccc2C)c2ccccc12 | 0 | 0 | -1 | 0 | -4 | 20854*
COc1ccc(C(=O)NCc2cccnc2)cc1S(=O)(=O)N1CCOCC1 | -5 | ? | 1 | -3 | 0 | 21445*
OCCNc1nc2ccccc2n1CC(O)c1ccccc1 (centres undefined) | 1 | 0 | -4 | -2 | 22 | 3958
CC1(C)Cc2c(sc3ncnc(N)c23)CO1 | 6 | 4 | -8 | 0 | 14 | 18415*
Cc1cccc(C2c3[nH]c4ccccc4c3CCN2Cc2ccc(C)s2)n1 (centres undefined) | -6 | 0 | -6 | 33 | 17 | 4289
CCN(CCCNC(=O)CN(C)S(=O)(=O)c1cccc2nsnc12)c1cccc(C)c1 | 11 | 2 | 1 | 4 | 26 | 3978
CCN1CCn2c1nc(N1CCCCC1)nc2=O | 1 | 1 | 2 | -11 | 0 | 10308
CCOc1ccc(C(c2c(O)nc(SC)n(C)c2=O)c2c(O)nc(SC)n(C)c2=O)cc1 | 4 | 1 | 0 | -7 | 0 | 22263*
O=C(Nc1ccc(Br)cc1)C1CCN(c2cnccn2)CC1 | -3 | 0 | -2 | 6 | 11 | 4407
CC1=C(C(=O)Nc2ccccc2)C(c2ccc(C)cc2)N=C(Nc2nc3ccccc3o2)N1 (centres undefined) | -2 | -2 | -2 | 22 | 0 | 23563*
O=S(=O)(c1ccc(Cl)cc1)n1nnc2ccccc21 | 28 | -1 | -3 | 6 | 15 | 4162
CC(=O)C[C@H](O)CC(=O)[C@H]1OC(=O)[C@H](C)CCCCc2ccccc21 | -7 | 0 | -1 | 0 | nt | 3721
COC(=O)NNC(=O)c1ccccc1C | 3 | ? | 0 | -1 | 10 | 22876*
COC(=O)C1=C(C)N=c2s/c(=C/c3ccoc3)c(=O)n2C1c1ccccc1 (centres undefined) | 5 | 4 | 0 | 88* | 7 | 21630*
CCOc1ccc(C(=O)Nc2cccc(C(=O)O)c2C)cc1Cl | -9 | -1 | 1 | 2 | -5 | 2536
CCOC(=O)N1CC=C2C(C#N)=C(N)C(C#N)(C#N)[C@H](c3cccs3)C2C1 (some centres undefined) | 20 | 1 | 5 | -2 | 31 | 9201
Cc1ccc(C)c(S(=O)(=O)NC(C)C(=O)Nc2ccc(-c3nc4ccccc4s3)cc2)c1 (centres undefined) | -3 | 1 | 6 | 52* | 10 | 2588
CCCCn1c(N(CCOC(C)=O)C(C)=O)nc2ccccc21 | 7 | 4 | -10 | -3 | nt | 19843*
CC(C)C1Cc2c(C#N)c(N)sc(=S)c2CO1 (centres undefined) | 0 | 72* | 47* | -8 | 29 | 4054
O=c1cc(-c2cccc([N+](=O)[O-])c2)[nH][nH]1 | -2 | -1 | -3 | 0 | -3 | 2076
COC(=O)c1ccc(Cl)c(NC(=O)CN2CCN(C)CC2)c1 | -3 | ? | -4 | 9 | 4 | 23083*
